For three compounds, residual activity results are on record in ChEMBL document CHEMBL2218924, “A broad activity screen in support of a chemogenomic map for kinase signalling research and drug discovery” (Biochem J, 2013).

The target in assay [1] is Serine/threonine-protein kinase SIK1 (Homo sapiens) (UniProt P57059). The note with it: at 10 µM.
Assay [2] addresses SRSF protein kinase 1 (Homo sapiens) (UniProt Q96SB4). The note with it: at 1 µM.
The target is the same in assay [3]. To be noted: at 10 µM.
For assay [4], the target named is SRSF protein kinase 2 (Homo sapiens) (UniProt P78362). The note with it: at 1 µM.
Assay [5] shares this target. The note with it: at 10 µM.
Assay [6] deals with Serine/threonine-protein kinase 33 (Homo sapiens) (UniProt Q9BYT3). The note with it: at 1 µM.
Assay [7] shares this target. The note with it: at 10 µM.
Assay [8] has as its target Serine/threonine-protein kinase PLK2 (Homo sapiens) (UniProt Q9NYY3). The note with it: at 1 µM.
Assay [9] shares this target. To be noted: at 10 µM.
The target of assay [10] is Tyrosine-protein kinase SYK (Homo sapiens) (UniProt P43405). The note with it: at 1 µM.
Assay [11] shares this target. To be noted: at 10 µM.
Assay [12] addresses T1, Mitogen-activated protein kinase kinase kinase 7 (Homo sapiens) (UniProt O43318).
T1 sequence (whole entry): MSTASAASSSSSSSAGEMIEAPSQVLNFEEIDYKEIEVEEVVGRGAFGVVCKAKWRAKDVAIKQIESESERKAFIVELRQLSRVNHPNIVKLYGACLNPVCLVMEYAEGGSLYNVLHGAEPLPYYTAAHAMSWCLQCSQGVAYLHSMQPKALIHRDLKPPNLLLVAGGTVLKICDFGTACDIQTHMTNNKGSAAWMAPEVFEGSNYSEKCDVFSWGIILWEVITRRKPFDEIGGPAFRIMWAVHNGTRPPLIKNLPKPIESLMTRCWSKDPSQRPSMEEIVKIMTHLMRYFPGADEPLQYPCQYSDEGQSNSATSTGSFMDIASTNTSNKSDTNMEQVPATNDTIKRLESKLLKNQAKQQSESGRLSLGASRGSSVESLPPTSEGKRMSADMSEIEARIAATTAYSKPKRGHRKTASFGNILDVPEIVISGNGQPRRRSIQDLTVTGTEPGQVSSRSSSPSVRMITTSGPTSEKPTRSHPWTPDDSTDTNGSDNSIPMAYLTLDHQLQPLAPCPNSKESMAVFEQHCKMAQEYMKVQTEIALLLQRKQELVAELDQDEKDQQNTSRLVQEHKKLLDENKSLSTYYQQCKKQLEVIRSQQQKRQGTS
To be noted: at 1 µM.

In assay [13] the target is T1, Mitogen-activated protein kinase kinase kinase 7 (Homo sapiens). To be noted: at 10 µM.
Assay [14] addresses T2, Serine/threonine-protein kinase TAO1 (Homo sapiens) (UniProt Q7L7X3).
T2 sequence (whole entry): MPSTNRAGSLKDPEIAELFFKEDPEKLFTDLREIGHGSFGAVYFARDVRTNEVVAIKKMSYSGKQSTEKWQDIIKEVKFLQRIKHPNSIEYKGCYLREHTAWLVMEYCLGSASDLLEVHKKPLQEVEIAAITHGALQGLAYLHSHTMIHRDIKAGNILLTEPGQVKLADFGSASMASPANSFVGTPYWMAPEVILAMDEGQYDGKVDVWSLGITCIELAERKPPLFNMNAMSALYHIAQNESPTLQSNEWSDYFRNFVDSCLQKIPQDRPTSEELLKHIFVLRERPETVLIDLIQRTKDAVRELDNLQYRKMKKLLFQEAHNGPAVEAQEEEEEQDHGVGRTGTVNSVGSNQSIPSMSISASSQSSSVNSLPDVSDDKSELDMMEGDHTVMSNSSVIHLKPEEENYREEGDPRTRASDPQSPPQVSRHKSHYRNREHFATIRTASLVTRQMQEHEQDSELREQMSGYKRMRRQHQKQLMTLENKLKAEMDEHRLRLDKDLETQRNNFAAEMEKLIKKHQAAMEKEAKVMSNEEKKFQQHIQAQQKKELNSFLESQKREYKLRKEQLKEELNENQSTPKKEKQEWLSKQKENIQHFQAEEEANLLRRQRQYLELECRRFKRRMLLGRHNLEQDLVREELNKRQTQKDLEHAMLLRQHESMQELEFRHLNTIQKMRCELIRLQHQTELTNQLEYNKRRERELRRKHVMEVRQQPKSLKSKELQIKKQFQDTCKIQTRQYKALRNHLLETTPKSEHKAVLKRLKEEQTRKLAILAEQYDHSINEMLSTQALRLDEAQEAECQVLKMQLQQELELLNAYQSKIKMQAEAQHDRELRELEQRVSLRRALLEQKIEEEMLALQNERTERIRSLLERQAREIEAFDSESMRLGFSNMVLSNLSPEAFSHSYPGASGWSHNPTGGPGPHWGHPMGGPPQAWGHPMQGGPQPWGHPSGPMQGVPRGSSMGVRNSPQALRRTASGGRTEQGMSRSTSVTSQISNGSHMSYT
The note with it: at 1 µM.

Assay [15] has as its target T2, Serine/threonine-protein kinase TAO1 (Homo sapiens). The note with it: at 10 µM.
Assay [16] has as its target T3, Serine/threonine-protein kinase TAO2 (Homo sapiens) (UniProt Q9UL54).
T3 sequence (whole entry): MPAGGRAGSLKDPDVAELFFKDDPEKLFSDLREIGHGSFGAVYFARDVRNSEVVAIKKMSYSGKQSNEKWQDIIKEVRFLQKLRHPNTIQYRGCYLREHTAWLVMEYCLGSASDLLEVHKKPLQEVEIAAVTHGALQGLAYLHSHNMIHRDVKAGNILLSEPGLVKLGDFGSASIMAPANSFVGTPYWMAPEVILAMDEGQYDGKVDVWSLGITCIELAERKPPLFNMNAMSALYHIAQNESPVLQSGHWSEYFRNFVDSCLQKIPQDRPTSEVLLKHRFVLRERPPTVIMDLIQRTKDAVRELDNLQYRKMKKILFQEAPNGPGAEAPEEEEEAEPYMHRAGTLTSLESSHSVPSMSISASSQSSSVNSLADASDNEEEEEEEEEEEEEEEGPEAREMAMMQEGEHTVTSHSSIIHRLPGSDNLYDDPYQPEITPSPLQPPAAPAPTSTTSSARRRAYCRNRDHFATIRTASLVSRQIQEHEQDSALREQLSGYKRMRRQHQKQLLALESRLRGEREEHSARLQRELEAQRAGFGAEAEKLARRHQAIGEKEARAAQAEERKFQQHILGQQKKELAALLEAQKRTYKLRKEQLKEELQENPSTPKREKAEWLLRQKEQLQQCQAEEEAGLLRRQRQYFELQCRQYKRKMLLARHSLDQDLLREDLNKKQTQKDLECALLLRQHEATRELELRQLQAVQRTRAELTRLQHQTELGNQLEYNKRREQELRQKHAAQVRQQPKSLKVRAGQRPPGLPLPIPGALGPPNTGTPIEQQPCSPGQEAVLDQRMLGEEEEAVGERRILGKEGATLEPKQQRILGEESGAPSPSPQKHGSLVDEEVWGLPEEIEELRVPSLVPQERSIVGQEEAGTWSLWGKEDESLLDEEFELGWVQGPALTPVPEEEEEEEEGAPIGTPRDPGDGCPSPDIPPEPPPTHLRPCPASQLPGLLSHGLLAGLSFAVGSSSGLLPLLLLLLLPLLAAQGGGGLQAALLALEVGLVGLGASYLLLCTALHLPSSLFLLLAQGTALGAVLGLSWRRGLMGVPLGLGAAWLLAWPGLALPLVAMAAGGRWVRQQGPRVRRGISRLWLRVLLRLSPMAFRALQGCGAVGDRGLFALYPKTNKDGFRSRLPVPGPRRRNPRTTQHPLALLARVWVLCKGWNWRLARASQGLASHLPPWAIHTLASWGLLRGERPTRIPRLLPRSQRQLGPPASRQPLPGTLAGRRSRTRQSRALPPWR
The note with it: at 1 µM.

Assay [17] concerns the target T3, Serine/threonine-protein kinase TAO2 (Homo sapiens). To be noted: at 10 µM.
In assay [18] the target is T4, Serine/threonine-protein kinase TAO3 (Homo sapiens) (UniProt Q9H2K8).
T4 sequence (whole entry): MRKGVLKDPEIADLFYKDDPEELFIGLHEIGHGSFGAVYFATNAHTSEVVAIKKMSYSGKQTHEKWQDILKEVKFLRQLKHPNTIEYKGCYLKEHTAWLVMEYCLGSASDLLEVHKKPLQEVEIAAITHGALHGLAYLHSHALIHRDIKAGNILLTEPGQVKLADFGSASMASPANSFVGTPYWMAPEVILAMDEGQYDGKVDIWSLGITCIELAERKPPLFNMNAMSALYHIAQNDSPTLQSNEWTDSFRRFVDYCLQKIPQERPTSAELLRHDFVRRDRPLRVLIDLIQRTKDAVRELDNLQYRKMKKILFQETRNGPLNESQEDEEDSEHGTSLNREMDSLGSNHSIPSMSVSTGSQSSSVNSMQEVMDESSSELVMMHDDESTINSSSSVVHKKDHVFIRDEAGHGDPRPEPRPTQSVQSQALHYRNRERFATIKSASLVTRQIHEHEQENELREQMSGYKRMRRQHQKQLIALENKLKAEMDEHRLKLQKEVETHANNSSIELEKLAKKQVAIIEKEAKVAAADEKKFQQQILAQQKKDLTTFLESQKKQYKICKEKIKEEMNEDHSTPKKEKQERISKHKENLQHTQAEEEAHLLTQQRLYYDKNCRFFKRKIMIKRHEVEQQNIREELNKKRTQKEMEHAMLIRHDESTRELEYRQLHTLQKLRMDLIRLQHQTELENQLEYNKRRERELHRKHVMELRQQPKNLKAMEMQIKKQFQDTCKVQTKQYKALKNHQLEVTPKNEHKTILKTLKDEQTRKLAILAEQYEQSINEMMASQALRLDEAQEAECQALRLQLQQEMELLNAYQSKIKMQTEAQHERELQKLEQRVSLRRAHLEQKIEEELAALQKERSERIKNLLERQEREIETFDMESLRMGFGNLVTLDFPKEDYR
To be noted: at 1 µM.

Assay [19] concerns the target T4, Serine/threonine-protein kinase TAO3 (Homo sapiens). To be noted: at 10 µM.
The target in assay [20] is T5, Serine/threonine-protein kinase TBK1 (Homo sapiens) (UniProt Q9UHD2).
T5 sequence (whole entry): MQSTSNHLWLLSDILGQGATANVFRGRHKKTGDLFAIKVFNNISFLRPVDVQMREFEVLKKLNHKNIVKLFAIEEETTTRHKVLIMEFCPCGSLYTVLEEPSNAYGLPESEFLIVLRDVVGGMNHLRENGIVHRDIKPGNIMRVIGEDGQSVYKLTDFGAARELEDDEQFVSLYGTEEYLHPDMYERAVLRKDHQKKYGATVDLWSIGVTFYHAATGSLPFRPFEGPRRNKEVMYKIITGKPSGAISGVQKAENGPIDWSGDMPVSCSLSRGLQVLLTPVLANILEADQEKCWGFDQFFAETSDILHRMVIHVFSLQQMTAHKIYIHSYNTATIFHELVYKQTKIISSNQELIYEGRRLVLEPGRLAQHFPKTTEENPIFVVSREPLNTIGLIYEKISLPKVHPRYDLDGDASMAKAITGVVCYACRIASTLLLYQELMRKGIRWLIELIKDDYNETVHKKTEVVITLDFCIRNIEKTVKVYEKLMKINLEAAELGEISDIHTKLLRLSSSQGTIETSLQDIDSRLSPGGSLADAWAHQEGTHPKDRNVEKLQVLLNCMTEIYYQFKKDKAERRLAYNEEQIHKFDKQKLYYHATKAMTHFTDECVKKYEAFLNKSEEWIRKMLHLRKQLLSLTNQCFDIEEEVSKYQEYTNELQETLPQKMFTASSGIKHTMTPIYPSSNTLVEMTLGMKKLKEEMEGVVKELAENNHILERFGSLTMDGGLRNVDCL
The note with it: at 1 µM.

Chain of SRSF protein kinase 1 (Homo sapiens) (Q96SB4 whole entry): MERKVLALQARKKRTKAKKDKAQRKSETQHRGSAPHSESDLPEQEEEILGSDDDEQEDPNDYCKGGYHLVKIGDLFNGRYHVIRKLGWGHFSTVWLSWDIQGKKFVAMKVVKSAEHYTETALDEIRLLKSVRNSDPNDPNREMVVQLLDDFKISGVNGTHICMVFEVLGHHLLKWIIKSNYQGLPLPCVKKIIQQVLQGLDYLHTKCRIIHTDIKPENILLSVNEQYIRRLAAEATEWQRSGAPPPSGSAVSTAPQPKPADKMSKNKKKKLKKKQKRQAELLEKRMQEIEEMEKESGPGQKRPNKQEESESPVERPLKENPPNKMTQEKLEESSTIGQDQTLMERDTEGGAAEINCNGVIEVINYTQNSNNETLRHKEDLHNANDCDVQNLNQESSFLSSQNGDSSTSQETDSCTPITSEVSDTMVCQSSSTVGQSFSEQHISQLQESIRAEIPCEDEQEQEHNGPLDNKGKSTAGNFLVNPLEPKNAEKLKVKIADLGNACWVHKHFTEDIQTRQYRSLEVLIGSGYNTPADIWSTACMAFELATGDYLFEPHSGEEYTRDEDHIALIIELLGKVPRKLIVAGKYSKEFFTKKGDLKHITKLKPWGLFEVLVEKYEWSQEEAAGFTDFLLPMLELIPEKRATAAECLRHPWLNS
Chain of SRSF protein kinase 2 (Homo sapiens) (P78362 whole entry, looked up): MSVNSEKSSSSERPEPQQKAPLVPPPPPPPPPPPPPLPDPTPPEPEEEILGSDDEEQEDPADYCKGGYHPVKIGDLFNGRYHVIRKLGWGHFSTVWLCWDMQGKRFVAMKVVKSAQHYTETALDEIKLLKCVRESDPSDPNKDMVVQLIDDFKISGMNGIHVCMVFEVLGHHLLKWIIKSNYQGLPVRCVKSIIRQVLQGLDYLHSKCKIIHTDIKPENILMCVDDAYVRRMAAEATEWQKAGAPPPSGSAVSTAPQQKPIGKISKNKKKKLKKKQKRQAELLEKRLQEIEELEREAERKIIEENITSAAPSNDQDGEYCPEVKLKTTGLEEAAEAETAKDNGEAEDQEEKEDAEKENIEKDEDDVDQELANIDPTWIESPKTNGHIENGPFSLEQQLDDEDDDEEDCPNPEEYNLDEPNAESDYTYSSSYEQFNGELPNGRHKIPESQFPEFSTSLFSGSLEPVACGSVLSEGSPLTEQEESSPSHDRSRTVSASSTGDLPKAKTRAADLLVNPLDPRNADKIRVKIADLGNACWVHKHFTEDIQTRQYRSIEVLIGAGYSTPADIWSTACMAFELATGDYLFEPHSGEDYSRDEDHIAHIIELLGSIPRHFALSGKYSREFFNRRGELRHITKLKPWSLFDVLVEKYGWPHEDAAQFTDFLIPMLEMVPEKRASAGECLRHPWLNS
Chain of Serine/threonine-protein kinase 33 (Homo sapiens) (Q9BYT3 whole entry, looked up): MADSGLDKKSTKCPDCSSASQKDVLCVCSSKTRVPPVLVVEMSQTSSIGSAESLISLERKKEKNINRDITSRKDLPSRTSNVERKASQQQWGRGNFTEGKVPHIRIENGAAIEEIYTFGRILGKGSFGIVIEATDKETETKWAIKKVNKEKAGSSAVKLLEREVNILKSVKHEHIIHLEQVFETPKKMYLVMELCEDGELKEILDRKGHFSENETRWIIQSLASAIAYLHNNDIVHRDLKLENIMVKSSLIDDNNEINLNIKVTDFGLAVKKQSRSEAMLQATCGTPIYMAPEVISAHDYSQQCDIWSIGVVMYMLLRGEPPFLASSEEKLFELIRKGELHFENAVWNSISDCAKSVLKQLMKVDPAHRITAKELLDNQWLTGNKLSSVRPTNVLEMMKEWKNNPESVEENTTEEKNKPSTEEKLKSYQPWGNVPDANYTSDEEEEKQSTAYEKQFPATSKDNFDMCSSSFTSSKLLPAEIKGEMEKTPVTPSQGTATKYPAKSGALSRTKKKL
Chain of Serine/threonine-protein kinase SIK1 (Homo sapiens) (P57059 whole entry): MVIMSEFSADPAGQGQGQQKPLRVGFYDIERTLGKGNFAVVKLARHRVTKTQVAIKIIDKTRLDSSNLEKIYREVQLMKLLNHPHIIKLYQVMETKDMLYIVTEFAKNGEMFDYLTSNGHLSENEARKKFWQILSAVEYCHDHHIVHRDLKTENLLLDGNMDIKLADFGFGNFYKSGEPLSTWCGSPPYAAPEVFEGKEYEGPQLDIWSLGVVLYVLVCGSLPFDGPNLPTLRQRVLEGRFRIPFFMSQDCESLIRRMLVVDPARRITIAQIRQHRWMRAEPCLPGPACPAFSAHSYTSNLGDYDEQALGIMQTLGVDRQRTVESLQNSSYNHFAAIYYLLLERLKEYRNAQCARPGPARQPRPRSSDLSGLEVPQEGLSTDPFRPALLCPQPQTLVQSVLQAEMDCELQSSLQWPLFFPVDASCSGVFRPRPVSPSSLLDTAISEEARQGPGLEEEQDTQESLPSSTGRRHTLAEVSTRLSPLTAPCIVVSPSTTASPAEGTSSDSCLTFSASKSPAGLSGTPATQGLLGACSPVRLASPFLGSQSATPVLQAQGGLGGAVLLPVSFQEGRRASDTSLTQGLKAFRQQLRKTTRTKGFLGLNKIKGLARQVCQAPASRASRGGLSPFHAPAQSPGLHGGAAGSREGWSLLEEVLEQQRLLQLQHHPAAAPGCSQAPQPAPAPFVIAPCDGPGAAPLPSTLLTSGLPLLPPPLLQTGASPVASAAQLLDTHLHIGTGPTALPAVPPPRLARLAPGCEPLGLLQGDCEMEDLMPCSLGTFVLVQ
Chain of Serine/threonine-protein kinase PLK2 (Homo sapiens) (Q9NYY3 whole entry, looked up): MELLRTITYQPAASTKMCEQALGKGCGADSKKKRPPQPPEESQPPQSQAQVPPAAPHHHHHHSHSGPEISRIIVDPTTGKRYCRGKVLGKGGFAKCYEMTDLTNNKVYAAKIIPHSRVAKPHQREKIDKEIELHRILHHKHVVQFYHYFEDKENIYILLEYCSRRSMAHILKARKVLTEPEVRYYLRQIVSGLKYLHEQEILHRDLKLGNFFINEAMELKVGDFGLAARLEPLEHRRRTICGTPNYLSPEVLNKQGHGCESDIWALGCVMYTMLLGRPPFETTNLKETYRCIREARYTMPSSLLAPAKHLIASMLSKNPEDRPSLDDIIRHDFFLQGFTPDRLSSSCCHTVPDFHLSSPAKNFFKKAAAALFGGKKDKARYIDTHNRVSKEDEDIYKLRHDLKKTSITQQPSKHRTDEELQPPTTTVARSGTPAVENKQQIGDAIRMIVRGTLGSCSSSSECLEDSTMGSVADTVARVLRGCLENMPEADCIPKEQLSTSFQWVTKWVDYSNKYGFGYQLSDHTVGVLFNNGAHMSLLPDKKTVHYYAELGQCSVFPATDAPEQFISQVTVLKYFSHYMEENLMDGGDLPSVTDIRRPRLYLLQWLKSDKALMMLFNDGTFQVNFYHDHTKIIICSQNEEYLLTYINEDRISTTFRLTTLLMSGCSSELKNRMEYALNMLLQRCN

On to `O=C(O)c1ccc2c3c1cccc3c(=O)n1c3ccccc3nc21`, for which the residual activity in assay [1] stood at 83%; in assay [2], 78%; in assay [3] it was 21%; in [4] it was 91%; in [5], 33%; in assay [6] it was 99%. Further, the residual activity in [7] came to 59%; in assay [8] it was 100%; in [9], 94%; in assay [10], 100%; in assay [11], 105%; in [12], 89%. The residual activity in [13] came out at 41%; in assay [14] it was 90%; in assay [15], 56%; in assay [16] it was 110%; in assay [17], 91%; in assay [18], 91%. The residual activity came to 65% in [19] and 19% in assay [20].

Turning to `COc1ccc(C(=O)Nc2sc3c(c2C(N)=O)CCCC3)cc1OC`, the residual activity in assay [1] was found to be 91%; in [2] it was 84%; in assay [3], 95%; in [4], 89%; in [5], 89%; in assay [6], 91%. Besides, the residual activity in [7] came to 97%; in assay [8] it was 98%; in [9], 97%; in [10], 126%; in assay [11], 89%; in assay [12], 86%. Also, the residual activity in assay [13] came to 86%; in [14] it was 97%; in assay [15] it was 86%; in assay [16], 92%; in [17] it was 83%; in assay [18], 91%. The residual activity in assay [19] came out at 93%; in assay [20] it was 72%.

Regarding `Nc1nc(Nc2ccc(S(N)(=O)=O)cc2)nn1C(=S)Nc1c(F)cccc1F`, the residual activity in [1] is -2%; in [2] it was -2%; in assay [3], 7%; in [4], 3%; in assay [5], -3%; in assay [6], 77%. Also, the residual activity in assay [7] is 26%; in assay [8], 71%; in assay [9] it was 26%; in [10], 16%; in assay [11] it was 3%; in assay [12] it was 9%. For the same compound, the residual activity was found to be 2% in [13]; 0% in assay [14]; 1% in assay [15]; 2% in assay [16]; 3% in [17]; 0% in assay [18]. In addition, the residual activity in assay [19] was 2%; in assay [20], -1%.
